{
  "source": "PubChem BioAssay (NCATS)",
  "note": "Records with an inconclusive call do not appear. Unmarked numbers belong to inactive results. The source made the active and inactive calls. The call rests on the fitted dose curve; in most records, active means well fitted inhibition curve with a large enough effect; inconclusive means small, poorly fitted or top-dose-only effect, or effect the other way; inactive means flat fitted curve, though single readings scatter. On the % scale 0 is the no-effect control and ±100 the full control effect; potency means the concentration at half of the fitted maximal effect.",
  "data": [
    {"biological_target": "ATP-dependent 6-phosphofructokinase (Trypanosoma brucei brucei) (UniProt O15648)", "sequence (O15648 whole entry, looked up)": "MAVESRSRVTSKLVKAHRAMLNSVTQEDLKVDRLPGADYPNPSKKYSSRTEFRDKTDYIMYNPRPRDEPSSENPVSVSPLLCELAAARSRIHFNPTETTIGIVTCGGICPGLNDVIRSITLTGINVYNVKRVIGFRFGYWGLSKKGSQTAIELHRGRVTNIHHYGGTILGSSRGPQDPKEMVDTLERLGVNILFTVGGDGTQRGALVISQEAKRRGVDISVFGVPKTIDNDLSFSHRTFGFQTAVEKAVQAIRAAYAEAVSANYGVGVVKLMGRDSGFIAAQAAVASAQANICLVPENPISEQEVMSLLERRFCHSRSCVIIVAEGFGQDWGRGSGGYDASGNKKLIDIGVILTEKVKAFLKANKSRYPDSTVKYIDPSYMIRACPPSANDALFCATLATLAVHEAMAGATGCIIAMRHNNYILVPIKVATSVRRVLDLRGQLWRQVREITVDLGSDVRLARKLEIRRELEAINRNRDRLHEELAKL", "assay": "qHTS Assay to Find Inhibitors of T. brucei phosphofructokinase: hit validation (AID 492961);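 on activity change, negative = inhibition: luminescence reports ADP formed as PFK phosphorylates fructose-6-phosphate with ATP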", "settings": "T. brucei PFK, ADP-Glo luminescence; series mostly up to 51.4 µM; activity change, negative = inhibition: at the top concentration", "summary_of_the_method": "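In this biochemical qHTS validation, titrated compounds were tested against 1.25 nM PFK with 0.1 mM ATP and 0.5 mM F6P. Percent activity came from controls lacking or containing enzyme.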", "values": [
      {"smiles": "O=C(O)P(=O)(O)O", "activity change, negative = inhibition": "1.54%"},
      {"smiles": "CCc1oc2ccccc2c1C(=O)c1cc(Br)c(O)c(Br)c1", "activity change, negative = inhibition": "5.1%"},
      {"smiles": "CCCCC(CC)COC(=O)/C=C/c1ccc(OC)cc1", "note": "(stereo not given)", "activity change, negative = inhibition": "-5.2%"},
      {"smiles": "COc1ccc(-c2cc(C(F)F)nn2-c2ccc(S(N)(=O)=O)cc2)cc1F", "activity change, negative = inhibition": "-1.48%"},
      {"smiles": "COc1cc(C(=O)NCc2ccc(OCCN(C)C)cc2)cc(OC)c1OC", "activity change, negative = inhibition": "10.6% [at 24.3 µM]"},
      {"smiles": "CCCCCN=C(N)N/N=C/c1c[nH]c2ccc(OC)cc12", "activity change, negative = inhibition": "-1.02%"},
      {"smiles": "CN(C)CCOC(c1ccc(Cl)cc1)c1ccccn1", "note": "(stereo not given)", "activity change, negative = inhibition": "-2.97%"},
      {"smiles": "Cc1cccc(C)c1NC(=O)c1ccccc1C(=O)O", "activity change, negative = inhibition": "-8.38%"},
      {"smiles": "C/C=C/C=N/NC(=O)c1ccncc1", "activity change, negative = inhibition": "-5.27%"},
      {"smiles": "CCCCCCCCCCCCOCCOCCOCCOCCOCCOCCOCCOCCOCCO", "activity change, negative = inhibition": "0%"},
      {"smiles": "CC[C@H](c1ccc(O)cc1)[C@@H](CC)c1ccc(O)cc1", "activity change, negative = inhibition": "-1.92% [at 24.3 µM]"},
      {"smiles": "NC1CCN(c2nc3c(cc2F)c(=O)c(C(=O)O)cn3-c2ccc(F)cc2F)C1", "note": "(stereo not given)", "activity change, negative = inhibition": "4.82%"},
      {"smiles": "CN1CCc2cccc3c2[C@H]1Cc1ccc(O)c(O)c1-3", "Potency": "12.6 µM (active)"},
      {"smiles": "CC(=O)N[C@@H](CCC(=O)O)C(=O)O", "activity change, negative = inhibition": "1.62%"},
      {"smiles": "CCc1oc2ccccc2c1C(=O)c1cc(I)c(O)c(I)c1", "activity change, negative = inhibition": "-13.4%"},
      {"smiles": "N=C(N)N1CCc2ccccc2C1", "activity change, negative = inhibition": "-5.37%"},
      {"smiles": "CC(=O)Nc1ccc(OCC(O)CNC(C)C)cc1", "note": "(stereo not given)", "activity change, negative = inhibition": "6.4%"},
      {"smiles": "COc1ccc(CN(CCN(C)C)c2ncccn2)cc1", "activity change, negative = inhibition": "9.56%"},
      {"smiles": "N#CCC(=O)NN", "activity change, negative = inhibition": "9.74%"},
      {"smiles": "OC[C@H]1O[C@@H]2O[C@H]3[C@H](O)[C@@H](O)[C@@H](O[C@H]4[C@H](O)[C@@H](O)[C@@H](O[C@H]5[C@H](O)[C@@H](O)[C@@H](O[C@H]6[C@H](O)[C@@H](O)[C@@H](O[C@H]7[C@H](O)[C@@H](O)[C@@H](O[C@H]8[C@H](O)[C@@H](O)[C@@H](O[C@H]1[C@H](O)[C@H]2O)O[C@@H]8CO)O[C@@H]7CO)O[C@@H]6CO)O[C@@H]5CO)O[C@@H]4CO)O[C@@H]3CO", "activity change, negative = inhibition": "14.8%"}
    ]}
  ]
}
